MITF inhib = MITF inhibition; inhibition, % (concentration not given with the values); actives 0.28% (n = 37,000); TRPM1 promoter luciferase, luminescence, 24 h; in the data active means inhibition above about 85%;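 further: human melanocyte line stably carrying TRPM1 promoter luciferase reporter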
YB-1 expression = YB-1 expression inhibition. U2OS, qRT-PCR YB-1 vs CDIP delta delta Cp, 16 h; active compounds read high; zero = DMSO, each unit about twofold. delta delta Cp (YB-1 minus CDIP) (concentration not given with the values). actives 0.37% (n = 30,000). AID 434959;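 active means delta delta Cp rounded down to an integer at or above 3, about 3 SD of DMSO wells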;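 further: higher means less YB-1 transcript or more CDIP transcript relative to DMSO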
PD-1 reversal = reversal of PD-1 mediated T-cell inhibition | primary human CD4 T cells, PD-L1 beads, CellTiter-Glo 96 h | activation, % (test concentration not listed) | 29,000 tested, under 10 active | AID 2316; call rule not given here
Hedgehog inh = blocks Sonic Hedgehog signaling; AID 2313; inhibition, % (no concentration beside the values); Shh-LIGHT2 Gli-luciferase reporter, 30 h; actives 2.1% (n = 22,000);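 active means mean inhibition across valid replicates above about 65%, limit read from the data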;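 further: pathway switched on by Shh-conditioned medium diluted 1 in 25 in low serum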
NOMO-1 viab = STK33 inhibitor candidate reducing NOMO-1 cell viability. NOMO-1 AML viability, CellTiter-Glo luminescence, 72 h. inhibition, % (concentration not given with the values). actives 7.5% (n = 37,000); in the data active means inhibition above about 80%
A number is an active result; - = inactive; ? = inconclusive; . = no result shown. The list is not random: actives were taken first. Their share in the collection is about 7.4%.

SMILES	MITF inhib	YB-1 expression	PD-1 reversal	Hedgehog inh	NOMO-1 viab
O=S(=O)(CCSc1ccccn1)c1nc2ccccc2s1	-	.	.	.	108
Cc1c(C)c(C)c(S(=O)(=O)NC(C)(C)C)c(C)c1C	-	-	-	-	-
CC(C)(C)c1ccc(C(O)CCCN2CCC(C(O)(c3ccccc3)c3ccccc3)CC2)cc1 (configuration not stated)	-	-	-	-	142
C[C@H](CO)N1C[C@H](C)[C@@H](CN(C)Cc2ccc(-c3ccccc3)cc2)Oc2ccc(NS(=O)(=O)c3ccc(F)cc3)cc2C1=O	-	-	-	-	-
C[C@@H]1CN([C@H](C)CO)C(=O)Cc2cc(NC(=O)Nc3ccc(F)cc3)ccc2O[C@@H]1CN(C)Cc1ccc(C(F)(F)F)cc1	-	-	-	-	?
CCOC(=O)CN(c1c(C)cccc1C)S(C)(=O)=O	-	.	-	.	-
CS/C(N)=N/C(N)=Nc1ccc(Cl)cc1	-	.	-	-	-
N#Cc1c(NC(=O)CSc2ncn[nH]2)sc2c1CCCCC2	104	.	-	.	-
C[C@H](CO)N1C[C@H](C)[C@@H](CN(C)CC2CCCCC2)Oc2c(NC(=O)Nc3ccccc3)cccc2C1=O	-	-	-	-	?
CC(C(=O)Oc1cccc2cccnc12)N1C(=O)c2ccccc2C1=O (configuration not stated)	-	.	-	.	127
C[C@H](CO)N1C[C@H](C)[C@H](CN(C)Cc2ccc3c(c2)OCO3)Oc2ccc(NC(=O)CCC(F)(F)F)cc2C1=O	-	-	-	-	92.0
CC(C)(C)c1cc(O)c(C(C)(C)C)cc1O	-	-	.	90	114
C[C@@H]1CN([C@@H](C)CO)C(=O)c2cccc(NC(=O)Nc3ccc4c(c3)OCO4)c2O[C@@H]1CN(C)Cc1ccc(C(=O)O)cc1	-	-	-	-	-
CC(C)(C)c1cc(C(F)(F)F)c(C#N)c(SCC(=O)Nc2sc3c(c2C#N)CCCC3)n1	-	.	.	.	97
O=C(c1ccccc1C(=O)N1CCCCC1)N1CCCCC1	-	-	-	.	-
c1ccc(OCCSc2nnc3n(-c4ccccc4)c4ccccc4n23)cc1	-	.	-	.	-
COC(=O)COc1cccc(NC(=O)c2cc(OC)cc(OC)c2)c1	-	.	-	.	109
Cc1ccc(S(=O)(=O)Nc2ccc3c(c2)C(=O)N([C@@H](C)CO)C[C@H](C)[C@@H](CN(C)Cc2ccc(Oc4ccccc4)cc2)O3)cc1	-	-	-	-	106
O=C(O)COc1cccc(NC(=O)c2ccc(-c3ccccc3)cc2)c1	-	.	-	.	-
Cc1noc(C)c1S(=O)(=O)Nc1ccc2c(c1)CC(=O)N([C@H](C)CO)C[C@H](C)[C@H](CN(C)Cc1ccc(C(=O)Nc3ccccc3N)cc1)O2	-	-	-	.	142
C[C@H](CO)N1C[C@H](C)[C@H](CN(C)Cc2ccc(C(=O)Nc3ccccc3N)cc2)Oc2ccc(NC(=O)Cc3cn(C)c4ccccc34)cc2CC1=O	-	-	-	.	127
C[C@@H]1CN([C@@H](C)CO)C(=O)c2cc(NC(=O)Nc3cccc4ccccc34)ccc2O[C@@H]1CN(C)Cc1ccc(Oc2ccccc2)cc1	-	-	.	.	114
Cc1ccc(S(=O)(=O)N(C)C[C@@H]2Oc3c(NC(=O)Nc4ccc(C(F)(F)F)cc4)cccc3C(=O)N([C@H](C)CO)C[C@H]2C)cc1	-	-	-	-	?
Cc1ccc(NC(=O)c2ccc3c(=O)n(Cc4ccco4)c(=S)[nH]c3c2)cc1Cl	-	-	-	-	121
C[C@H](CO)N1C[C@H](C)[C@H](CN(C)S(=O)(=O)c2ccc(Cl)cc2)Oc2c(NS(=O)(=O)c3cccs3)cccc2C1=O	-	-	-	77.0	-
O=C(/C=C/Sc1ccc(Cl)cc1)c1ccccc1	-	-	-	-	123
C[C@H]1CN([C@@H](C)CO)C(=O)Cc2cc(NC(=O)Nc3ccc(C(F)(F)F)cc3)ccc2O[C@H]1CN(C)Cc1ccc(C(F)(F)F)cc1	-	-	-	-	136
C[C@@H]1CN([C@H](C)CO)C(=O)c2cccc(NC(=O)Nc3ccc(F)cc3)c2O[C@H]1CN(C)CC1CCCCC1	-	-	-	-	113

Screens: PubChem BioAssay, Broad Institute
